# Results filed as inconclusive are left out. Active and inactive are the calls of the source.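 How the source made its calls: active means viability at or below 27.92% in each of two runs, the all-compound median minus 4 SD; inconclusive means no clear call, values can overlap the other calls; inactive means the rest.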
# Experiment: growth suppression of PTEN-deleted HCT116, pilot screen, cell-based, HCT116 clonal line, CellTiter-Glo (AID 824);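 further: 0% = 20 µM Hyamine control and 100% = vehicle cell control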
# Settings: 60 h, at 10 µM, active compounds read low
row,SMILES,viability
1,Cc1ccc(S(=O)(=O)NC2OC(=O)C(Cl)=C2Cl)cc1 (centres undefined),104% (inactive)
2,O=C(Nc1ccccc1)OCCOc1ccccc1,100% (inactive)
3,COC(=O)C1=C(C)N(C)C(C)=C(C(=O)OC)C1c1cccc(Br)c1,67.4% (inactive)
4,CCC(C)NS(=O)(=O)c1ccc(NC(=O)c2c(-c3ccccc3)noc2C)cc1 (centres undefined),71.1% (inactive)
5,CN(C)S(=O)(=O)c1ccc(NC(=O)C2COc3ccccc3O2)cc1 (centres undefined),83.8% (inactive)
6,Cc1cc(C)cc(N(CC(=O)Nc2c(C)n(C)n(-c3ccccc3)c2=O)S(C)(=O)=O)c1,93.2% (inactive)
7,CCOC(=O)C1CCCN(C(=O)Cn2ncc3c(=O)oc4ccc(C)cc4c32)C1 (centres undefined),95% (inactive)
8,Cn1c(=O)c2c(nc(-n3ccnc3)n2Cc2ccc(Cl)cc2Cl)n(C)c1=O,80.4% (inactive)
9,CCOC(=O)c1ccc(NC(=O)C2CCN(S(=O)(=O)c3ccccc3)CC2)cc1,70.2% (inactive)
10,COc1ccc(-c2c(C)oc3c(CN4CCCCC4C)c(O)ccc3c2=O)cc1OC (centres undefined),97.5% (inactive)
11,CCCC(=N)C1=C(O)CC(CC(C)SCC)CC1=O (centres undefined),103% (inactive)
12,NC(=O)C1CCN(C(=O)c2ccc(CS(=O)(=O)c3c(Cl)cccc3Cl)o2)CC1,98.3% (inactive)
13,CC(C)Sc1nc2c(cnn2-c2ccc(F)cc2)c(=O)[nH]1,97.3% (inactive)
14,COc1ccc(C(=O)Nc2ccc(S(=O)(=O)N3CCCCC3C)cc2)c(OC)c1OC (centres undefined),96.1% (inactive)
15,COc1ccccc1N1CCN(Cc2cc(Br)c(O)c3ncccc23)CC1,6.17% (active)
16,CCc1nc(N(CC)CC)c2oc3ccccc3c2n1,71% (inactive)
17,Cc1cc(NC(=O)c2cc(CC(C)C)on2)no1,94.5% (inactive)
18,CCOC(=O)CNC(=O)c1cn(CC(C)C)c(=O)c2cc(OC)c(OC)cc12,101% (inactive)
19,Nc1c(C(=O)c2ccc(Br)s2)oc2ccccc12,88.7% (inactive)
20,CCn1c(N)nc2c1c(=O)n(C)c(=O)n2C,98.9% (inactive)

row,SMILES,viability
1,COc1ccc(CNC(=O)CS(=O)Cc2nc(-c3ccccc3C)oc2C)cc1 (centres undefined),101% (inactive)
2,CCNC(=O)Cc1ccc(NS(=O)(=O)c2ccc(F)cc2)cc1,94.6% (inactive)
3,CCc1ccc(-c2nc(CN3CCCC(C(=O)O)C3)c(C)o2)cc1 (centres undefined),101% (inactive)
4,Cc1nnc(SCCC(C)C)[nH]c1=O,99.7% (inactive)
5,O=C(Cn1c(S(=O)(=O)Cc2ccccc2)nc2ccccc21)N1CCCCC1,99.3% (inactive)
6,COc1cc(C(=O)NCc2ccco2)c(Br)c(OC)c1OC,96% (inactive)
7,COc1ccc(O)c(-c2[nH]ncc2C(=O)c2ccccc2)c1,94.8% (inactive)
8,Cc1ccc(Cl)cc1NC(=O)COC(=O)C1CCCC1,94.4% (inactive)
9,Cc1cc(NCc2ccco2)nc2cc(O)ccc12,93.4% (inactive)
10,CC(=O)c1c(N2CCN(c3ccccc3)CC2)nc(=S)n(-c2ccccc2)c1C,99.9% (inactive)
11,O=C(CSCC(=O)N1CCOCC1)Nc1nc(-c2ccc3c(c2)OCO3)cs1,97.3% (inactive)
12,Cc1ccc(C(=O)N2CCN(C3CCCCC3)CC2)s1,97.7% (inactive)
13,CC1=C(C(=O)OCc2ccccc2)C(c2ccco2)C2=C(CC(C)(C)CC2=O)N1 (centres undefined),67.5% (inactive)
14,COC(=O)C1Sc2[nH]c(=O)sc2C(c2ccc(Cl)cc2)C1C(=O)OC (centres undefined),88.7% (inactive)
15,CC12C(=O)N(c3ccccn3)C(=O)C1C1C=CC2C1 (centres undefined),92% (inactive)
16,c1ccc(Cn2ncc3c(N4CCCCC4)ncnc32)cc1,95.4% (inactive)
17,CCOc1ccccc1Nc1nnc(C)c(=O)[nH]1,99.3% (inactive)
18,CCOCCCNC(=O)C(c1ccc(OC)cc1)N(Cc1ccc2c(c1)OCO2)C(=O)CNC(C)=O (centres undefined),107% (inactive)
19,CCCCC(CC)C(=O)NCCc1ccc(S(N)(=O)=O)cc1 (centres undefined),97.9% (inactive)
